The nature of assay [1]: qHTS assay to identify small molecule agonists of the estrogen receptor alpha (ER-alpha) signaling pathway in the presence of an antagonist - cell viability counter screen (AID 1259386).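 Also: cells exposed to compounds for 22 h at 37 °C before the viability read; nearly all actives have a fitted effect of over 30% in size.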 Also: potency is read from the fitted curve at half-maximal effect. As to activity change, negative = cytotoxicity: series mostly up to about 92 µM. A digest of the protocol:
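Steps: 5-day stripped-FBS culture; seed and incubate 24hr; add ICI-182,780 (10.0nM final); pin 15-point compound titration; incubate 22hr at 37C; add CellTiter-Fluor at 21hr; read fluorescence.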

The target in assay [2] is Progesterone receptor (Homo sapiens) (UniProt P06401). Nature of the assay: qHTS assay to identify small molecule agonists of the progesterone receptor (PR) signaling pathway (AID 1346784; calls by dose curve; also: nearly all actives have a fitted effect of over 30% in size). In a few lines: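 Compounds were tested for PR agonism in HEK 293T cells bearing a beta-lactamase gene under UAS control. Treatment lasted 16 hr at 37C; signal came from fluorescence of a FRET substrate.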
Background: Quantitative high-throughput screening tests each substance at several concentrations.

Assay [3] has the same target. Briefly: qHTS assay to identify small molecule antagonists of the progesterone receptor (PR) signaling pathway (AID 1346795; active = well fitted inhibition curve with a large enough effect in the signal ratio in the repeat runs, not every such curve was filed as active; the % refers to the signal ratio). In a few lines: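 In HEK293T cells bearing the PR-UAS-bla reporter, compound effects on promegestone-driven (1 nM) beta-lactamase expression are assessed after 16 hr using a fluorescent FRET substrate incubated 2 hr at room temperature.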
Assay [4] in a line: qHTS assay to identify small molecule antagonists of the progesterone receptor (PR) signaling pathway - cell viability counter screen (AID 1346798). Also: series mostly up to about 92 µM; nearly all actives have a fitted effect of over 50% in size. A digest of the protocol:
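Following a 4 hr attachment, PR-UAS-bla HEK293T cells in charcoal-stripped FBS medium were exposed to compounds with R5020 for 16 hr; CellTiter-Glo was added and luminescence read after 30 min at room temperature.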

A short description of assay [5]: qHTS assay to identify small molecule agonists of the progesterone receptor (PR) signaling pathway - cell viability counter screen (AID 1346799; calls by dose curve; also: nearly all actives have a fitted effect of over 45% in size). In a few lines: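 Here, 3,000 PR-UAS-bla HEK293T cells per well were treated with compounds for 16 hr after a 6 hr preincubation at 37C and 5% CO2; cell viability is the CellTiter-Glo luminescence signal.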
Assay [6] can be described thus: qHTS assay to identify small molecule antagonists of the TGF-beta/Smad signaling pathway - cell viability counter screen (AID 1346824). Also: nearly all actives have a fitted effect of over 50% in size. In a few lines:
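Cytotoxicity counter-screen run in the same wells as the beta-lactamase Smad reporter read: CellTiter-Glo luminescence after 30 min at room temperature. HEK 293T SBE-bla cells had 5 hr compound exposure at 37 C with TGF-beta1 (0.25 ng/mL stock).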

The nature of assay [7]: qHTS assay to identify small molecule agonists of the TGF-beta/Smad signaling pathway - cell viability counter screen (AID 1346829). Also: top concentration of the series differs between compounds; nearly all actives have a fitted effect of over 45% in size. A digest of the protocol: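 Luminescence from CellTiter-Glo, read after a 30 min room-temperature incubation, gives cell viability of SBE-bla HEK 293T cells treated 5 hr with compounds at 37 C.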
Assay [8] in a line: qHTS assay to identify small molecule agonists of the TGF-beta/Smad signaling pathway (AID 1346859; active = well fitted activation curve with a large enough effect in the signal ratio in the repeat runs, not every such curve was filed as active; the % refers to the signal ratio; also: series mostly up to about 77 µM). A digest of the protocol: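 Each well held 4,000 SBE-bla HEK 293T cells incubated overnight before compound addition; 5 hr later the cleavable FRET substrate went on for 2 hr at room temperature, and fluorescence was read at two emissions.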
In assay [9] the target is Thyrotropin-releasing hormone receptor (Homo sapiens) (UniProt P34981). Nature of the assay: qHTS assay to identify small molecule antagonists of the thyrotropin-releasing hormone receptor (TRHR) signaling pathway (AID 1346877; active = well fitted inhibition curve with a large enough effect in the repeat runs, not every such curve was filed as active; also: series mostly up to about 51 µM). A digest of the protocol:
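Human TRHR in HEK293 cells; inhibition of the intracellular calcium rise triggered by 1 nM TRH was followed by fluorescence over 3 min. Compounds were run at 15 concentrations, three replicates each.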

Assay [10] has the same target. Briefly: qHTS assay to identify small molecule agonists of the thyrotropin-releasing hormone receptor (TRHR) signaling pathway (AID 1346891; calls by dose curve; also: series mostly up to about 58 µM). A digest of the protocol:
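Screening of agonists relied on calcium signalling in HEK293 cells expressing human TRHR: dye loading 2 h at 37 °C preceded compound addition and a 3-min fluorescence time course.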

Assay [11] is described as follows: Human pregnane X receptor (PXR) small molecule agonists, qHTS cell viability counter screen (AID 1346977). Also: nearly all actives have a fitted effect of over 50% in size. Also: potency is read from the fitted curve at half-maximal effect. A digest of the protocol: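 Tox21 qHTS format; PXR-Luc HepG2, 2,000/well, charcoal-stripped FBS 5%. Cpd exposure 24hr. Read: CellTiter-Fluor fluorescence, multiplexed with luciferase.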
Assay [12] in a line: Caspase-3/7 induction in HepG2 cells by small molecules, qHTS assay (AID 1346978). Also: nearly all actives have a fitted effect of over 15% in size. A digest of the protocol:
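Caspase-3/7 induction was measured by Caspase-Glo 3/7 luminescence (30 min, room temperature) after a 17 hr compound exposure of wild-type HepG2 cells seeded at 2,000 per well and pre-incubated 5 hr.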

Assay [13] is described as follows: Caspase-3/7 induction in CHO-K1 cells by small molecules, qHTS cell viability counter screen (AID 1346979). Also: nearly all actives have a fitted effect of over 35% in size. Also: potency is read from the fitted curve at half-maximal effect. In a few lines:
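CellTiter-Fluor viability check, qHTS format: wild-type CHO-K1, 16hr compound treatment, 1hr reagent incubation, fluorescence read.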

Assay [14] in a line: Caspase-3/7 induction in CHO-K1 cells by small molecules, qHTS assay (AID 1346980). Also: nearly all actives have a fitted effect of over 15% in size. A digest of the protocol:
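Luminescent Caspase-Glo 3/7 read (30min, room temperature) quantified apoptosis induction. Cells were wild-type CHO-K1, treated with compound for 17hr at 37 C and 5% CO2.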

Assay [15] is described as follows: Caspase-3/7 induction in HepG2 cells by small molecules, qHTS cell viability counter screen (AID 1346981). Also: nearly all actives have a fitted effect of over 30% in size. Also: potency is read from the fitted curve at half-maximal effect. As to activity change, negative = cytotoxicity: series mostly up to about 92 µM. In a few lines: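 The parent HepG2 line is plated at 2,000 cells per well and rested 5 hr before compound pinning from DMSO stocks. Following a 16-hr treatment at 37 C, a fluorogenic live-cell substrate (CellTiter-Fluor) reports viability after 1 hr.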
The target in assay [16] is Nuclear receptor subfamily 1 group I member 2 (Homo sapiens) (UniProt O75469). Nature of the assay: Human pregnane X receptor (PXR) small molecule agonists, qHTS assay (AID 1346982). Also: nearly all actives have a fitted effect of over 35% in size. A digest of the protocol:
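After plating in 5% charcoal-stripped FBS and a 5 hr rest, PXR-Luc HepG2 cells received compounds in DMSO. Following 24 hr at 37 C, ONE-Glo was added and light output read.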

Assay [17] addresses Cytochrome P450 2D6 (Homo sapiens) (UniProt P10635). Briefly: Cytochrome P450 Family 2 Subfamily D Member 6 (CYP2D6) small molecule antagonists: luciferase reporter qHTS assay (AID 1671196). Also: nearly all actives have a fitted effect of over 50% in size. Also: potency is read from the fitted curve at half-maximal effect. As to activity change, negative = inhibition: series mostly up to about 120 µM. In a few lines: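 Quantitative HTS of Tox21 chemicals against CYP2D6 using a luminescent proluciferin substrate. After NADPH addition, 1 h room-temperature reaction; luminescence recorded 20 min post detection reagent.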
(In general: In a reporter assay the amount or activity of a reporter protein is the signal.)

Assay [18] concerns the target Nuclear receptor subfamily 1 group I member 2 (Rattus norvegicus) (UniProt Q9R1A7). Briefly: Rat pregnane X receptor (rPXR) activation by small molecules, qHTS assay (AID 1346983). Also: nearly all actives have a fitted effect of over 20% in size. The following applies: rPXR luciferase reporter cells, One-Glo luminescence, 24 h; active compounds read high. A digest of the protocol:
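Luminescent readout (One-Glo luciferase, 30 min room temperature) followed 24 hr compound treatment at 37 C of rPXR cells plated 2,000 per well and preincubated 5hr; qHTS format with compounds delivered in DMSO.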

Assay [19] has as its target Nuclear receptor subfamily 1 group I member 2 (Homo sapiens) (UniProt O75469). Briefly: CYP3A4 induction through human pregnane X receptor (PXR) by small molecules, qHTS assay (AID 1346984). Also: nearly all actives have a fitted effect of over 40% in size. A digest of the protocol:
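Human PXR activation is tracked via CYP3A4 promoter-luciferase in DPX-2 (HepG2) cells. Compounds treat cells for 24hr at 37C, and luminescence is read after One-Glo.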

For assay [20] the target is unchanged. Briefly: Human pregnane X receptor (PXR) activation by small molecules, qHTS assay (AID 1346985). Also: nearly all actives have a fitted effect of over 40% in size. A digest of the protocol:
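DPX-2 cells (HepG2 co-transfected with a PXR response element and a CYP3A4-promoter luciferase construct) were seeded at 2,000 per well, rested 5 hr at 37C, then exposed to DMSO-dissolved compounds for 24 hr. Activation was read as luciferase luminescence.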

Values without a mark were called inactive. Results filed as inconclusive are left out. Activity calls are given as the source filed them. Unless noted, calls follow the shape of the dose curve; as a rule, active = well fitted curve in the direction sought with a large enough effect in the repeat runs; inconclusive = weak or mixed curves; inactive = no such curve, though single readings can be large; an effect the other way counts as inactive or inconclusive.
% is scaled to controls: 0 for no effect and ±100 for the full control effect.

Chain of Progesterone receptor (Homo sapiens) (P06401 whole entry, looked up): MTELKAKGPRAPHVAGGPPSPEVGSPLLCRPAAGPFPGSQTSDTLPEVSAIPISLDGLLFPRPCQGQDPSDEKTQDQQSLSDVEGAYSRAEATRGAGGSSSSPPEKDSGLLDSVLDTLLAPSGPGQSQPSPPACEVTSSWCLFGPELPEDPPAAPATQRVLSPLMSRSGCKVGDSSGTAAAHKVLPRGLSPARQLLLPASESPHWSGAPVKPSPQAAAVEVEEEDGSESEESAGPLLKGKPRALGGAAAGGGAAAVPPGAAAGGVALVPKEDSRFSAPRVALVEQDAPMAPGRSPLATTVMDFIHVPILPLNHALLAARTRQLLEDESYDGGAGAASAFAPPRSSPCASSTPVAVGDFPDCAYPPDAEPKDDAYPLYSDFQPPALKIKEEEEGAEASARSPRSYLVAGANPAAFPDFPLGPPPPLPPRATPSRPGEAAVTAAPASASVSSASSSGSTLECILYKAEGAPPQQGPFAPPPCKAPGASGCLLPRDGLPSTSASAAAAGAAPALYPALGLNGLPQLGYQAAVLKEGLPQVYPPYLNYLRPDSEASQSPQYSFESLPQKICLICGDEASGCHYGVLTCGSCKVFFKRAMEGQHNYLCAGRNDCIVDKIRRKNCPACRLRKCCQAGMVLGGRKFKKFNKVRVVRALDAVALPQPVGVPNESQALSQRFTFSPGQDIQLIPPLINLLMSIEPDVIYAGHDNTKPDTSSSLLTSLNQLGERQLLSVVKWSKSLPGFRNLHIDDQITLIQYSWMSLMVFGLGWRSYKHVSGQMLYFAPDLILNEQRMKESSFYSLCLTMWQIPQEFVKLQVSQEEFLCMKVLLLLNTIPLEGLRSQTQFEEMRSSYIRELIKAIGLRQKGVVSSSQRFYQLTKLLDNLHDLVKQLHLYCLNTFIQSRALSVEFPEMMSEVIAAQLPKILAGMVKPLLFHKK
Chain of Cytochrome P450 2D6 (Homo sapiens) (P10635 whole entry, looked up): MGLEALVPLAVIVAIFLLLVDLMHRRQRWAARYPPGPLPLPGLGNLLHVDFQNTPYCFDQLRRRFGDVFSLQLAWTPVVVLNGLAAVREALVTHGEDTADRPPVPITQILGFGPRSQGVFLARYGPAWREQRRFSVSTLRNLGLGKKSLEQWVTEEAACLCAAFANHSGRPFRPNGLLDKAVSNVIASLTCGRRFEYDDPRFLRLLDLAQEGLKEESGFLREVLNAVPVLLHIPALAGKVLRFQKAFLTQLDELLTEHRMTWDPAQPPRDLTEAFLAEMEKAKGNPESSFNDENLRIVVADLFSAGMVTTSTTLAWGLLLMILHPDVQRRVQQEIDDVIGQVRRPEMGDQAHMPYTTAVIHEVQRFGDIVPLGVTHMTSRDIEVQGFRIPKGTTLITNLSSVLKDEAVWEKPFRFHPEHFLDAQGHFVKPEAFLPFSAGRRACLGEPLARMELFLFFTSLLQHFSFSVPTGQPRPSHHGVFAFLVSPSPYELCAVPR
Chain of Nuclear receptor subfamily 1 group I member 2 (Homo sapiens) (O75469 whole entry, looked up): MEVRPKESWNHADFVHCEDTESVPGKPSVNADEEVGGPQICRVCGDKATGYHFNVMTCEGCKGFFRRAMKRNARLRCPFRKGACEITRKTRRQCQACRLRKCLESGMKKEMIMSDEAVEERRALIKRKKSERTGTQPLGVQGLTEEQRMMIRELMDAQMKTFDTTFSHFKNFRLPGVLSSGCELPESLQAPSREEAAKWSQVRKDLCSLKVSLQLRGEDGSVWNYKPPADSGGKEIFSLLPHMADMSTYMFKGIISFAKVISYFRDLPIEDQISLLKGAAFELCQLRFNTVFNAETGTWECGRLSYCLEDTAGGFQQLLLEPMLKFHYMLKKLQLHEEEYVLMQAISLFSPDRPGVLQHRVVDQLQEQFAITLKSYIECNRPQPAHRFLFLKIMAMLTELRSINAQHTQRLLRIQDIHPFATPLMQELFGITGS
Chain of Thyrotropin-releasing hormone receptor (Homo sapiens) (P34981 whole entry, looked up): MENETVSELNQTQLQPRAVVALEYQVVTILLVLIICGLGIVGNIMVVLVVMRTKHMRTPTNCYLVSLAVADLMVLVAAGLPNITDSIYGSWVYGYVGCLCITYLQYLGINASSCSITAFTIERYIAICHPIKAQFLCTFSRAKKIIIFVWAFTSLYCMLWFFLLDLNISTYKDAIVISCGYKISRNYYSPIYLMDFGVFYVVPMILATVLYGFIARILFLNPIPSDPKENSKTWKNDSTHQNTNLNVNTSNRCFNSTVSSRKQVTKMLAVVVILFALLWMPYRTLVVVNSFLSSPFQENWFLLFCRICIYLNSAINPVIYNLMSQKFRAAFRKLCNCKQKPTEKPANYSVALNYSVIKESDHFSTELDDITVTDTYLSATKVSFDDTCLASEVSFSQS
Chain of Nuclear receptor subfamily 1 group I member 2 (Rattus norvegicus) (Q9R1A7 whole entry, looked up): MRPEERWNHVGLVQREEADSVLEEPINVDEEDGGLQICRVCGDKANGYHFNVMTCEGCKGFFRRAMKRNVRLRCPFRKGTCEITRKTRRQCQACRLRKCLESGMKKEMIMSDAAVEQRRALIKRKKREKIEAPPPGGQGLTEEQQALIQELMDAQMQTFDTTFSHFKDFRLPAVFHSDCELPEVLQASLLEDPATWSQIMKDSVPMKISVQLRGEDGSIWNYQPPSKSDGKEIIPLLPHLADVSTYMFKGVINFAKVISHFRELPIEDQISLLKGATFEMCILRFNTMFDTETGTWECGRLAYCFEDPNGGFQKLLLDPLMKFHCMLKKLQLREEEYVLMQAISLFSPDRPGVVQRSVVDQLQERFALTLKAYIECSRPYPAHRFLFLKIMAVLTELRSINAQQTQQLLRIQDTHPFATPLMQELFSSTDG

`Nc1ccc(NCCO)c([N+](=O)[O-])c1`: the Potency in assay [1] was 30.6 µM (active); in assay [11], 48.6 µM (active); in assay [13] it was 43.3 µM (active); in [15], 48.6 µM (active); in assay [17], 35.6 µM (active). Besides, the Potency result in assay [2], in [3], in assay [4], in assay [5], in [6] and in assay [7] was “inactive” throughout. Moreover, the Potency entry in [8], in assay [9], in assay [12], in [14] and in [16] was “inactive” throughout. Further, in assay [10], the molecule was called inactive.
With `C[C@@H](O)[C@H](N)C(=O)O`, the activity change, negative = cytotoxicity in assay [1] is 2.14% [at 19 µM]; in assay [4], -0.923% [at 18.9 µM]; in assay [5], -6.31% [at 19 µM]; in [7], 1.96% [at 15.8 µM]; in [11] it was 14% [at 19 µM]; in assay [13], -0.658% [at 19 µM]. Also, in [15], the activity change, negative = cytotoxicity is -2.32% [at 19 µM]. The activation in [2] is 0.125% [at 19 µM]; in assay [8], 0.576% [at 15.8 µM]; in assay [10], 0.352% [at 11.8 µM]; in assay [16], -12.7% [at 19 µM]. The activity change, negative = inhibition is 8.03% [at 18.9 µM] in [3] and -2.59% [at 23.6 µM] in [17]. Moreover, in [6], the viability change, negative = cytotoxic is 4.73% [at 15.8 µM]. In assay [9], the activity, negative = inhibition was 12.1% [at 10.5 µM]. Moreover, the caspase activation in [12] is -1.24% [at 19 µM]. In addition, in assay [14], the caspase-3/7 activation is -0.26% [at 19 µM]. For the same molecule, the max activation in assay [18] is -1.79%. Moreover, the Potency result in assay [19] and in [20] was “inactive” in each case.
In the case of `NC[C@H]1O[C@H](O[C@H]2[C@H](O[C@@H]3O[C@H](CO)[C@@H](O)[C@H]3O)C(O)[C@H](N)C[C@@H]2N)[C@H](N)[C@@H](O)[C@@H]1O` (some centres not stated), the activity change, negative = cytotoxicity in assay [1] is 3.36% [at 8.39 µM]; in assay [4] it was 12.4% [at 8.39 µM]; in [5], 9.53% [at 8.39 µM]; in assay [7] it was 21.1% [at 6.97 µM]; in assay [11] it was 22.9% [at 8.39 µM]; in assay [13], 6.09% [at 8.39 µM]. Also, in [15], the activity change, negative = cytotoxicity was 8% [at 8.39 µM]. Further, the activation in assay [2] was 14.9% [at 8.39 µM]; in assay [8], 6.05% [at 6.97 µM]; in [10], -0.179% [at 5.23 µM]. For the same molecule, the activity change, negative = inhibition in assay [3] is 0.98% [at 8.39 µM]; in [17] it was -0.538% [at 10.5 µM]. Besides, the viability change, negative = cytotoxic in [6] was -16.4% [at 6.97 µM]. Moreover, the activity, negative = inhibition in assay [9] is 3.15% [at 4.65 µM]. For the same molecule, the caspase activation in assay [12] was -1.04% [at 8.39 µM]. In addition, in [14], the caspase-3/7 activation was -0.0652% [at 8.39 µM]. Moreover, in [18], the max activation was 3.62%.
Take `Cc1ccc(-c2ccccc2)cc1`: the Potency entry in assay [1], in assay [2], in assay [3], in assay [4], in assay [5] and in assay [6] was “inactive” in each case. Also, the Potency entry in [7], in [8], in assay [9], in assay [11], in assay [13] and in assay [14] was “inactive” in each case. The Potency entry in assay [16] and in assay [17] was “inactive” in each case. In [10], the molecule was called inactive.
With `CCCCCc1ccc(Cl)cc1`, the Potency entry in [1], in [2], in assay [3], in [4], in assay [5] and in [7] was “inactive” each time. Also, the Potency entry in assay [8], in [9], in assay [11], in [12], in assay [13] and in [14] was “inactive” each time. Further, the Potency entry in assay [15], in [16] and in assay [17] was “inactive” throughout. In addition, in assay [10], the result was inactive.
On to `CC1(C)CCC[C@]2(C)[C@H]3CCO[C@]3(C)CC[C@@H]12`, for which the Potency result in assay [1], in assay [2], in [3], in assay [4], in [5] and in assay [6] was “inactive” in each case. Further, the Potency result in assay [7], in assay [8], in assay [9], in assay [11], in [12] and in assay [13] was “inactive” each time. The Potency result in [15], in assay [16] and in assay [17] was “inactive” each time. In addition, the outcome in assay [10] was inactive.
Take `O=C(Nc1ccc2c(O)c(N=Nc3ccc(N=Nc4ccc(S(=O)(=O)O)cc4)cc3)c(S(=O)(=O)O)cc2c1)c1ccccc1`: the Potency in assay [1] is 13.7 µM (active); in assay [11] it was 8.63 µM (active); in [13], 15.4 µM (active); in [15], 24.3 µM (active); in assay [17], 35.6 µM (active). Moreover, the Potency entry in assay [2], in assay [3], in assay [4], in [5], in [6] and in assay [7] was “inactive” in each case. For the same molecule, the Potency entry in [8], in assay [9], in assay [14] and in assay [16] was “inactive” in each case. Further, the molecule was classed as inactive in assay [10].

Source of the values: PubChem BioAssay (Tox21).
